From ChEMBL document CHEMBL4808148, “HDAC6 screening dataset using tau-based substrate in an enzymatic assay yields selective inhibitors and activators” (2021)
Out of some 5,600 compounds screened, about 390 (7%) showed an effect of 50% or more. The entries come from a sample that favours strong results as a whole.

The molecules below were run against T1, Protein deacetylase HDAC6 (Homo sapiens) (UniProt Q9UBN7). Details: at 10 µM.
T1 sequence (whole entry): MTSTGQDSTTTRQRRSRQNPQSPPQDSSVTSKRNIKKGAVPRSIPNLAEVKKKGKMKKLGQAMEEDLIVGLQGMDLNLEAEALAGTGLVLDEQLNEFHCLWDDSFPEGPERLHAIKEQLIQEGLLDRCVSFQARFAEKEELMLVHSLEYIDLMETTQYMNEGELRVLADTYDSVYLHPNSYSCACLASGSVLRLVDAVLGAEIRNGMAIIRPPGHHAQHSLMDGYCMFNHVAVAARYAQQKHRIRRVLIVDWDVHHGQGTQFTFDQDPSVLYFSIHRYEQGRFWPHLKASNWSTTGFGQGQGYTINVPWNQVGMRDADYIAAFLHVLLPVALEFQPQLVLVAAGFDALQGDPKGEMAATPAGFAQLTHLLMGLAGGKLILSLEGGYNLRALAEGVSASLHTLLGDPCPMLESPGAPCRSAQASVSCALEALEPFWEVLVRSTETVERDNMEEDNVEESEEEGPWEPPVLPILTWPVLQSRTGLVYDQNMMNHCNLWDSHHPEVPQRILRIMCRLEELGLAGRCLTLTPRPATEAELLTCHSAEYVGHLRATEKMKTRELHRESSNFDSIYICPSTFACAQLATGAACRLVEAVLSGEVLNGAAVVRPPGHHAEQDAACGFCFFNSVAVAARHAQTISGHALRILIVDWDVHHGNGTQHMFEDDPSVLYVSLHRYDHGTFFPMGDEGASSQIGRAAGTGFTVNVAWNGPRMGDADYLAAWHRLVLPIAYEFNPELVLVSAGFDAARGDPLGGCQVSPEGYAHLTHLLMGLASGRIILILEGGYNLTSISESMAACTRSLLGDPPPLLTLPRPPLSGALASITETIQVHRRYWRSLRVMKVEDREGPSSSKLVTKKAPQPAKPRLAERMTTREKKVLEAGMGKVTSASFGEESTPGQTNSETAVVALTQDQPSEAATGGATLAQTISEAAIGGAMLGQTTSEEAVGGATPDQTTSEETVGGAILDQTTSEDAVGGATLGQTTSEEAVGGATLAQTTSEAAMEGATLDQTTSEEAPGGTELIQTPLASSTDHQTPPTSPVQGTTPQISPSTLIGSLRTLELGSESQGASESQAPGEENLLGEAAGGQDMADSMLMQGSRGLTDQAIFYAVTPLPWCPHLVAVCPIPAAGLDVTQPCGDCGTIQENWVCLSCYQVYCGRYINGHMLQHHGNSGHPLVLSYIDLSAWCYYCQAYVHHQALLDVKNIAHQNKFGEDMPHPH

SMILES | inhibition
Clc1ccc2nsnc2c1NC1=NCCN1 | -9.25%
Cc1cccc(C)c1NC(=O)c1ccccc1C(=O)O | 2.75%
CCCCNc1ncc2c(-c3ccc(CN4CCN(C)CC4)cc3)cn([C@H]3CC[C@H](O)CC3)c2n1 | 62.3%
O=C(O)c1cccnc1C(=O)O | -0.23%
CN(C)CCC(O)(c1ccccc1)c1ccccc1Cl (configuration not stated) | 36.5%
Cc1ccc2c(c1CCC(=O)O)CC[C@@H](NS(=O)(=O)c1ccc(Cl)cc1)C2 | -3.38%
Ic1cc(-c2ccccc2)ncn1 | 25.2%
CCOC(=O)c1ccc(N)cc1 | 16.9%
COc1cc(N)c(Cl)cc1C(=O)OCCN1CCCCC1 | 6.86%
c1cn2cc(-c3ccc4cn[nH]c4c3)nc(Nc3ccc(N4CCOCC4)cc3)c2n1 | 20.2%
Cn1ccnc1S | -0.6%
CCCc1c(OCC(O)COc2ccc3c(=O)cc(C(=O)O)oc3c2CCC)ccc(C(C)=O)c1O (configuration not stated) | 22.7%
CC[N+](CC)(CC)CCC(O)(c1ccccc1)C1CCCCC1 (configuration not stated) | 43.5%
CC(=O)N(O)C/C=C/c1cccc(Oc2ccccc2)c1 | 9.26%
OCc1ccccc1O[C@@H]1O[C@H](CO)[C@@H](O)[C@H](O)[C@H]1O | -9.23%
CN1c2ccccc2C(=O)N2CCc3c([nH]c4ccccc34)C21 (configuration not stated) | 36.3%
O=C(/C=C/c1cccnc1)c1ccncc1 | 2.24%
CC(=O)/N=c1/sc(S(N)(=O)=O)nn1C | -2.26%
NCCCC(N)C(=O)O (configuration not stated) | -5.26%
CCCOc1ccc2[nH]c(NC(=O)OC)nc2c1 | 31.6%
O=C1c2c(O)ccc(O)c2C(=O)c2c(NCCNCCO)ccc(NCCNCCO)c21 | 28.6%
OC[C@H]1O[C@@H](Oc2cc(O)cc(/C=C/c3ccc(O)cc3)c2)[C@H](O)[C@@H](O)[C@@H]1O | 31.5%

SMILES | inhibition
Oc1ccc(C(O)CNCCCCCCNCC(O)c2ccc(O)c(O)c2)cc1O (configuration not stated) | -3.51%
COc1ccc(C(=O)NCc2ccc(OCCN(C)C)cc2)cc1OC | 1.13%
CC(C)C(C(=O)Nc1nccs1)c1ccc(Cl)cc1 (configuration not stated) | 10.4%
COc1cccc(CCc2ccccc2OCC(CN(C)C)OC(=O)CCC(=O)O)c1 (configuration not stated) | -7%
CC(C)NC(=O)COc1cccc(-c2nc(Nc3ccc4[nH]ncc4c3)c3ccccc3n2)c1 | 4.77%
CCN(CC)CC1CCN(c2ncc3ncnc(Nc4ccc(F)c(Cl)c4)c3n2)CC1 | 22.9%
Cn1cc(-c2cnc3ccc4ccc(CS(=O)(=O)NCc5ccccn5)cc4c(=O)c3c2)cn1 | -2.81%
CCOc1cccc(NC(=O)c2ccc(N3CCCC3)c(C(F)(F)F)c2)c1 | 69.4%
C#C[C@]1(OC(C)=O)CC[C@H]2[C@@H]3CCC4=C/C(=N/O)CC[C@@H]4[C@H]3CC[C@@]21CC | 102%
COc1ccc(S(=O)(=O)Nc2c(C)cc(C)cc2C)cc1 | -8.52%
O=c1sn(-c2cccc3ccccc23)c(=O)n1Cc1ccccc1 | 83.4%
COc1ccc2cc(C(C)C(=O)Oc3ccc(C(N)=S)cc3)ccc2c1 (configuration not stated) | 29%
Cn1c([N+](=O)[O-])cnc1COC(N)=O | 2.87%
c1ccc2cc(C3=NCCN3)ncc2c1 | 3.66%
CS(=O)(=O)c1ccc(-c2cnc(NCc3ccco3)n3cnnc23)cc1 | 7.67%
Oc1ccc2ccccc2c1Cc1c(O)ccc2ccccc12 | 25.7%
Cc1c[nH]c(=O)n(CCCN2CCN(c3ccccc3OCC(F)(F)F)CC2)c1=O | 19.2%
Cc1ncc(-c2csc(N=C(N)N)n2)[nH]1 | 3.96%
CC(C)c1ccc2oc3nc(N)c(C(=O)O)cc3c(=O)c2c1 | 98.2%
CC(C)Oc1ccc2c(=O)c3cc(C(=O)O)ccc3oc2c1 | 87.4%
COc1c2occc2c(OC)c2c(=O)cc(C)oc12 | -5.99%
COC(=O)Nc1ccc(-c2nc(N3CCOCC3)c3cnn(C4CCN(C(=O)OC)CC4)c3n2)cc1 | 21.1%

SMILES | inhibition
NCC(O)(CS(=O)(=O)O)c1ccc(Cl)cc1 (configuration not stated) | -2.67%
Cc1ccc(C(=O)Cn2c3c(sc2=N)CCCC3)cc1 | 102%
CC(C)=CCC[C@](C)(O)[C@H]1CC[C@]2(C)[C@@H]1[C@H](O)C[C@@H]1[C@@]3(C)CC[C@H](O[C@@H]4O[C@H](CO)[C@@H](O)[C@H](O)[C@H]4O[C@@H]4O[C@H](CO)[C@@H](O)[C@H](O)[C@H]4O)C(C)(C)[C@@H]3CC[C@]12C | 11.5%
COc1cc(C[C@@H]2NCCc3cc(O)c(O)cc32)cc(OC)c1OC | 3.77%
CN(C)/C=N/c1c(I)cc(I)c(CCC(=O)O)c1I | 6.5%
O=C(CCCl)NCc1ccccc1 | -3.62%
Oc1cc(O)cc(O)c1 | 18.2%
Cc1nn(C)c2c1C(c1ccc(C(F)(F)F)cc1)C(C#N)=C(N)O2 (configuration not stated) | 27.3%
Nc1nnc(Sc2ncc([N+](=O)[O-])s2)s1 | 34.9%
CCOC(=O)C1CSC(Cc2ccc(OCc3ccc([N+](=O)[O-])cc3)cc2)N1 (configuration not stated) | 13.2%
O=C(O)c1ccc(CN2CCC(CN[C@@H]3C[C@H]3c3ccccc3)CC2)cc1 | 59.3%
Nc1ccn([C@@H]2O[C@H](CO)[C@@H](O)C2(F)F)c(=O)n1 | -4.87%
O=C(Cc1ccc(-c2ccccc2)cc1)Nc1ccccn1 | 56.6%
O=C1c2ccccc2C(Cc2ccncc2)(Cc2ccncc2)c2ccccc21 | 3.99%
CCCCN1CCCC1CNC(=O)c1cc(C#N)c2ccccc2c1OC (configuration not stated) | 6.77%
Cc1ccc([C@@H]2O[C@H](CO)[C@@H](O)[C@H](O)[C@H]2O)cc1Cc1ccc(-c2ccc(F)cc2)s1 | -5.59%
COc1cc(N2CCC(O)CC2)ccc1Nc1cc(Nc2ccccc2S(=O)(=O)C(C)C)c2cc[nH]c2n1 | 12.8%
C[C@H](NC(=O)Cc1cc(F)cc(F)c1)C(=O)N[C@H](C(=O)OC(C)(C)C)c1ccccc1 | 17.3%
COc1cc2c(cc1OC)-c1cc3nc4ccccc4nc3n1C(C)(C)C2 | 19.3%
NS(=O)(=O)c1ccc(S(=O)(=O)Nc2cccc3c(Cl)c[nH]c23)cc1 | -6.04%
C#Cc1cnc2nc(O)n(C(CC)CC)c2n1 | -6.31%
NC(C(=O)O)c1cc(O)ccc1Cl (configuration not stated) | 15.3%

SMILES | inhibition
COc1cc2nc(N3CCN(C(=O)C4COc5ccccc5O4)CC3)nc(N)c2cc1OC (configuration not stated) | 6.59%
Cc1noc(NS(=O)(=O)c2cccc3c(N(C)C)cccc23)c1C | 29.9%
O=C1c2ccccc2C(=O)C1c1ccc(Br)cc1 | 95.5%
N[C@@]1(C(=O)O)CC[C@H]2[C@H](C(=O)O)[C@H]21 | 5.51%
CC(C(=O)O)c1ccc2c(c1)CC(=O)c1ccccc1S2 (configuration not stated) | -3.14%
O=C(OC(C(F)(F)F)C(F)(F)F)N1CCN(Cc2cccc(Oc3ccccc3)c2)CC1 | -8.39%
Nc1ncnc2c1ncn2[C@@H]1O[C@H](C[C@@H](N)CC[C@H](N)C(=O)O)[C@@H](O)[C@H]1O | -9.09%
CCCCCCCCCCCCCC(=O)OC(C)C | 30.5%
C/C=C\C1=C(C(=O)O)N2C(=O)C(NC(=O)C(N)c3ccc(O)cc3)C2SC1 (configuration not stated) | -7.76%
COc1ccc(N(C)c2nc(C)nc3ccccc23)cc1 | -1.78%
CCCCCCCCCCCCCCCCCCCCCCCCCCCCO | 3.55%
CC(C)n1nc(C#Cc2ccccc2)c2c(N)ncnc21 | 19%
CC[C@@H]1C[C@H](N(Cc2cc(C(F)(F)F)cc(C(F)(F)F)c2)C(C)=O)c2cc(C(F)(F)F)ccc2N1C(=O)OC(C)C | 3.27%
Cc1c(-c2ccc(O)cc2)n(Cc2ccc(OCCN3CCCCCC3)cc2)c2ccc(O)cc12 | 86.2%
CCCCC/C=C\C=C/CCCCCCCCC(=O)O | 13.9%
CC(=O)c1ccc2c(c1)N(CCCN1CCC(CCO)CC1)c1ccccc1S2 | 76.9%
COc1cc(OC)cc(C(=O)NNC(=O)Nc2cccc3ccccc23)c1 | 9.39%
Cn1cnnc1Sc1c([N+](=O)[O-])ncn1C | 19.5%
O=C(O)CCc1cc(I)c(Oc2ccc(O)cc2)c(I)c1 | -9.91%
O=c1c2ccccc2nc2n1CCCCC2 | 111%
CCCCOC(=O)c1cc2c(cn1)[nH]c1ccccc12 | 78.3%
CN1CCN(c2ccc(-c3cccc(CN4CCOCC4)c3)cc2NC(=O)c2c[nH]c(=O)cc2C(F)(F)F)CC1 | 19.4%

SMILES | inhibition
CCCN[C@H]1CCc2nc(N)sc2C1 | 14.3%
COc1ccc(O)cc1 | 19.4%
COc1cc(/C=C2\CCC/C(=C\c3ccc(O)c(OC)c3)C2=O)ccc1O | 35.9%
CN1c2c([nH]c(N)nc2=O)NC[C@@H]1CNc1ccc(C(=O)N[C@@H](CCC(=O)O)C(=O)O)cc1 | 11.1%
Nc1ncnc(Nc2ccc(Cl)cc2)n1 | 74.5%
N=C1NC(=O)/C(=C/c2ccc(O)cc2)S1 | 28.8%
CCN(CC)c1ccc(/C=N/NC(=O)c2ccc(O)cc2)cc1 | 80%
COc1ccc(Cc2nc(O)c3c(C)nc([C@@H](CCCc4ccccc4)[C@@H](C)O)n3n2)cc1OC | -9.71%
CNC(=O)CN(CCN(CCN(CC(=O)O)CC(=O)NC)CC(=O)O)CC(=O)O | 17.5%
c1ccc(-c2n[nH]cc2-c2ccnc3ccccc23)nc1 | -5.98%
CN(C)CCC=C1c2ccccc2C=Cc2ccccc21 | 63.9%
C=C1/C(=C\C=C2/CCC[C@]3(C)[C@@H]([C@H](C)CC[C@@H](O)C(C)C)CC[C@@H]23)C[C@@H](O)C[C@@H]1O | 24.3%
O=C(C1CC1)N1CC[C@@H](Cc2n[nH]c(=O)n2-c2ccc(-c3ccc4occc4c3)cc2)C1 | 39.2%
Cc1cn([C@H]2C=C[C@@H](CO)O2)c(=O)[nH]c1=O | 102%
CCN(CC)c1ccc(C(=C2C=CC(=[N+](CC)CC)C=C2)c2ccccc2)cc1 | 101%
CNCc1ccc(C)c(NC(=O)c2ccc(Nc3nc(-c4ccccc4)c4ccccc4n3)cc2)c1 | -7.66%
C/C(=N\NC(=O)[C@@H]1C(=O)NC[C@H]1c1ccccc1)c1cccc(Br)c1 | 17.4%
CCn1c2ccccc2c2cc(CNC)ccc21 | -7.52%
Oc1ccc2ccccc2c1SSc1c(O)ccc2ccccc12 | 0.31%
